Experimental data from PubChem BioAssay AID504635 (The Scripps Research Institute Molecular Screening Center, 2011).
The list shows a part of the results. The source made the active and inactive calls. Cut-off read from the data, not from the text of the source: active = inhibition above about 18%; inactive = the rest.

biological target: Troponin I, cardiac muscle (Homo sapiens) + Troponin T, cardiac muscle (Homo sapiens) + Troponin C, slow skeletal and cardiac muscles (Homo sapiens) (UniProt P19429+P45379+P63316); test: cardiac RTF calcium sensitivity inhibitors, confirmation, biochemical, fluorescence readout (AID 504635); conditions: reconstituted cardiac thin filaments, at 7.15 µM, active compounds read high

inhibition, active:
O=c1ccc2c(-c3ccccc3S(=O)(=O)O)c3ccc(O)c(O)c3oc-2c1O 154%

inhibition, inactive:
Cc1cccc(N(C(=O)Cc2cccs2)C(C(=O)NC2CCCC2)c2ccsc2)c1 (stereo not given) -3.11%
C/C(=N\NC(=O)C(N)=O)c1ccc2c(c1)OCCO2 -2.4%
CC1CCCC(NC(=O)COC(=O)[C@@H]2CC(O)CN2S(=O)(=O)c2ccc3c(c2)OCCO3)C1C (stereo not given in full) -1.77%
COC(=O)c1cccc(N(CC(=O)NCC2CCCO2)C(=O)CCC(=O)Nc2cc(C)on2)c1 (stereo not given) -2.6%
COc1ccc(NC(=O)CC2COc3ccccc3O2)c(OC)c1 (stereo not given) -2.46%
O=C(O)c1cccc(S(=O)(=O)Nc2ccc(O)cc2Sc2nc3ccccc3s2)c1 -6.09%
COc1cc(OC)cc(C(=O)NCC(=O)OCc2csc(-c3ccccc3)n2)c1 2.35%
Cc1ccc(S(=O)(=O)N(CC(=O)Nc2cccc([N+](=O)[O-])c2)Cc2ccc(Cl)cc2)cc1 -1.82%
CCCCn1c(=O)c(C(C)=O)c(O)c2ccccc21 -4.91%
COC(=O)CCc1sc(Nc2ccc(Br)cc2)nc1-c1ccc(OC)cc1 1.8%
COc1cccc(CNC(=O)C(=O)NCCC2CCCCN2S(=O)(=O)c2ccc(C)cc2)c1 (stereo not given) -4.1%
Cc1cc(NC(=O)CCC(=O)N(CC(=O)NCC2CCCO2)c2ccccc2)no1 (stereo not given) -4.68%
Cc1ccc(NC(=O)NC2CCCCC2)cc1S(=O)(=O)N1CCOCC1 -0.15%
C=CCNC(=O)COC(=O)c1ccccc1C(=O)N(C)C1CCCCC1 0.72%
